Compounds with a hit are over-represented: about 2.4% of the library has one in this group of screens.
D2 ag-1: HTS Assay for Allosteric Agonists of the Human D2 Dopamine Receptor: Primary Screen for Agonists; AID 485358, 2010; hit rate 0.53% among 340,000; D(2) dopamine receptor (Homo sapiens), P14416; activation, % at 2 µM; HEK293 T-REx D2 cells, calcium flux agonist mode;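 active means activation over 3 SD above normal in the single-dose calcium agonist read, cut at about 30% in these data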
Target sequence (P14416 whole entry, looked up): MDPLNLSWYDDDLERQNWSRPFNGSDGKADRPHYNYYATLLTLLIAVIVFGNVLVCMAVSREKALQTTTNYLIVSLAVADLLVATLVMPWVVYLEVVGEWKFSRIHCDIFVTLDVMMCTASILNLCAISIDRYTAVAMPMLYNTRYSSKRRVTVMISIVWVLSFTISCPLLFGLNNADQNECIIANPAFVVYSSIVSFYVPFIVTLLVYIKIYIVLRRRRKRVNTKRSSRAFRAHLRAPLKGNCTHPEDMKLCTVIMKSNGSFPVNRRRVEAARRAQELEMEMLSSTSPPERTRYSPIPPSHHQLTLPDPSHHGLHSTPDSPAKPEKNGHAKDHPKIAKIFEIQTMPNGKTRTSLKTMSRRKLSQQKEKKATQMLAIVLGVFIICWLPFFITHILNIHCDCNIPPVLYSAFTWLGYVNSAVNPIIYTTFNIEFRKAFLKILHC
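In this primary screen, compounds producing a positive calcium signal within 180 s of addition to tetracycline-induced, force-coupled HEK293 Trex D2 cells are flagged; cells are dye-loaded with a no-wash calcium kit beforehand.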
D2 PAM-1: HTS Assay for Positive Allosteric Modulators of the Human D2 Dopamine Receptor: Primary Screen for Potentiators; hit rate 0.34% among 340,000; AID 485347, 2010; potentiation, % at 10 µM; HEK293 T-REx D2, calcium flux, EC20 dopamine potentiation; D(2) dopamine receptor (Homo sapiens), P14416;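 active means potentiation over 3 SD above the plate norm, cut at about 30% in these data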
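Primary screen. Calcium kinetics in induced HEK293 T-REx D2 cells: compound pre-addition 180 s, EC20 dopamine, 180 s more.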
D2 PAM-2: Beta-Arrestin HTS for Positive Allosteric Modulators of the Human D2 Dopamine Receptor: Potentiators; D(2) dopamine receptor (Homo sapiens), P14416; DiscoveRx D2 beta-arrestin cells, luminescence, 90 min; 100% = 57 uM dopamine signal; potentiation, % (test concentration not listed); hit rate 0.23% among 360,000; in the data active means potentiation above about 50%; inconclusive means mostly about 30% to 49%
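PathHunter beta-arrestin assay in DiscoveRx D2 cells. Compounds were added with an EC20 of dopamine (50 nM final) for 90 min at 37 deg C. Luminescence was read 1 h after detection reagent, with 57 uM dopamine as the EC100 control.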
D2 ag-2: Beta-Arrestin HTS for Positive Allosteric Modulators of the Human D2 Dopamine Receptor: Agonists | hit rate 0.084% among 360,000 | activation, % (no concentration beside the values) | AID 624465, 2012 | DiscoveRx PathHunter D2 beta-arrestin, luminescence, 90 min; 100% = 57 uM dopamine signal; in the data active means activation above about 40%; inconclusive means between about 15% and that limit
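Agonist mode: compounds alone added to overnight-plated D2 PathHunter cells for 90 min at 37 C, with 57 uM final dopamine (EC100) defining full response. Beta-arrestin recruitment detected by chemiluminescent reagent, read after 1 h at ambient temperature.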
D2 antagonist: HTS Assay for Allosteric Antagonists of the Human D2 Dopamine Receptor: Primary Screen for Antagonists; D(2) dopamine receptor (Homo sapiens), P14416; hit rate 2% among 340,000; HEK293 TREx D2 cells, calcium flux, dopamine EC80; inhibition, % at 10 µM; in the data active means inhibition above about 30%; inactive means below that, where a call was filed
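Calcium mobilization kinetics were recorded at 1 s intervals in tetracycline-induced HEK293 T-REx D2 cells, first for 180 s after compound addition and then 180 s after EC80 dopamine.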
Large screens that a line does not name were inactive; ! = not active in a repeat.

CCOCCCNC(=O)c1cnc2sc(N3CCCCCC3)nn2c1=O	none (no result: D2 PAM-2, D2 ag-2, D2 antagonist)
Cc1cc(C)nc(N2CCCC(C(=O)Nc3cccc(Cl)c3)C2)n1 (stereo not drawn)	none
CC(=O)Nc1cccc(-c2nnc(SCC(=O)c3cc([N+](=O)[O-])ccc3Br)o2)c1	none (no result: D2 PAM-2, D2 ag-2, D2 antagonist)
Cc1ccccc1OCCN1CCC(Cc2ccccc2)CC1	D2 antagonist 46.3
Fc1ccc(N2CCN(c3nnnn3-c3ccccc3)CC2)cc1	D2 antagonist 50.2
Oc1cccc(CN2CCCCC2)c1	D2 antagonist 56.4
N#C/C(=C\c1ccc(O)c([N+](=O)[O-])c1)C(=O)NCc1ccccc1	none
COCc1nnc(NC(=O)c2ccc(S(=O)(=O)N3CCCCCC3)cc2)o1	D2 PAM-1 32
COc1ccc(S(=O)(=O)NCC(=O)N(CC(=O)NCc2ccco2)C2CCCC2)cc1	D2 antagonist 47
O=[N+]([O-])c1ccc(Sc2nnnn2-c2ccccc2)c(Cl)c1	D2 antagonist 36
Cc1cc2c(cc1C)NC(c1c(C)n(C)n(-c3ccccc3)c1=O)C1=C(CC(C)(C)CC1=O)N2 (stereo not drawn)	D2 ag-1 34.4
CN(Cc1ccccc1)C(=O)c1ccc(NC(=O)Cc2ccc(NC(=O)C3CCN(C(=O)C4CCC4)CC3)cc2)cc1	none (no result: D2 ag-1, D2 PAM-1, D2 PAM-2, D2 antagonist)
Cc1c(Cl)cccc1NC(=O)CCN1CCCCCC1	none
C=CCN(CC=C)C(=S)Nc1cc(Cl)ccc1OC	D2 ag-2 42
COCCNc1nc(N2CCCCC2)c2cnn(C)c2n1	D2 PAM-1 36
COc1ccc(CN2CCN(Cc3ccc(C)cc3)C(CCO)C2)cc1OC (stereo not drawn)	none
CCOC(=O)c1ccc(NC(=O)N2CCN(Cc3ccccc3)CC2)cc1	D2 antagonist 44
Clc1ccc(SCCCN2CCCCC2)cc1	D2 antagonist 38.4
CCC1Oc2ccc(C)cc2N(CC(=O)NCCc2ccccc2)C1=O (stereo not drawn)	none (no result: D2 PAM-2, D2 ag-2, D2 antagonist)
CN(Cc1ccccc1)C(=O)c1ccccc1NC(=O)c1ccco1	D2 antagonist 31.2
CC(C)Cc1ccc(C(C)C(=O)Nc2ccc(O)cc2)cc1 (stereo not drawn)	D2 antagonist 39
O=C1c2cccc3c(N4CCCCC4)ccc(c23)C(=O)N1c1ccc(O)cc1	D2 ag-1 66
COc1cc2nc(Nc3ccc(C)c(C)c3)nc(N)c2cc1OC	D2 antagonist 30.4
CCOC(=O)C(C)(C)Sc1nc2c(cnn2-c2ccc(C)cc2)c(=O)[nH]1	D2 antagonist 47.8
COc1ccc(Cn2ccnc2SCC(=O)NCc2ccccc2)cc1	none (no result: D2 PAM-2, D2 ag-2, D2 antagonist)
O=C(COC(=O)C1CC(O)CN1S(=O)(=O)c1ccc(Cl)cc1)c1ccccc1 (stereo not drawn)	none
O=C(c1ccc2c(c1)CCN2S(=O)(=O)c1ccc(Cl)cc1)N1CCN(c2ccccc2)CC1	none (no result: D2 PAM-2, D2 ag-2, D2 antagonist)
O=C1c2cccc(Cl)c2C(=O)N1c1ccccn1	none (no result: D2 ag-1, D2 PAM-1, D2 antagonist)
O=C(NCc1ccccc1)c1ccc2nnsc2c1	D2 antagonist 33.6
CSCCC(NC(=O)COc1ccccc1)C(=O)N1CC(C)CC(C)C1 (stereo not drawn)	none
CC(C)CN(C(=O)Cn1nnc(-c2ccc(Cl)cc2)n1)C1CCS(=O)(=O)C1 (stereo not drawn)	none (no result: D2 ag-1, D2 PAM-1, D2 antagonist)
CCC1CN(C(=O)N2CCC(C(=O)NCCc3ccccc3Cl)CC2)c2cc(C)ccc2O1 (stereo not drawn)	none (no result: D2 PAM-2, D2 ag-2, D2 antagonist)
CCn1nnnc1-c1ccc(OC)c(S(=O)(=O)Nc2ccc(OC)cc2)c1	D2 antagonist 36
CCc1ccc(S(=O)(=O)c2nnn(-c3ccc(F)cc3)c2N)cc1	none (no result: D2 PAM-2, D2 ag-2, D2 antagonist)
CCCC1(C(=O)OC)NC(c2cccc(F)c2)C2C(=O)N(CC)C(=O)C21 (stereo not drawn)	D2 antagonist 30.8
COc1cc2oc(=O)c(CC(=O)NCCc3ccccc3F)c(C)c2cc1OC	none (no result: D2 PAM-2, D2 ag-2, D2 antagonist)
N#CC1=C(N)C2=C(N3CCCCC3)CCCC2C1(C#N)C#N (stereo not drawn)	none
COC(=O)c1sc(SC)c(-c2ccon2)c1C	none
CCOc1cccc(OCCOCCN(C)Cc2ccccc2)c1	D2 antagonist 30
CCOC(=O)c1cccc(NC(=O)C2Cc3ccccc3N2C(=O)c2ccccc2)c1 (stereo not drawn)	none (no result: D2 PAM-2, D2 ag-2, D2 antagonist)
COc1cccc(CNC(=O)CCC2CCCN(C/C=C/c3ccccc3OC)C2)c1 (stereo not drawn)	D2 antagonist 32.5
O=C(COC(=O)c1cccnc1Cl)c1cccc(Cl)c1	D2 antagonist 69.1
COc1cccc(C(=O)NCCNC(=O)c2ccco2)c1	none
CCCCNCCOCCOc1ccc(Cl)cc1Br	D2 antagonist 72.3
Cc1sc2ncnc(NCC(c3ccco3)N3CCCC3)c2c1C (stereo not drawn)	D2 antagonist 32.1
Cc1occc1C(=O)N/N=C/c1ccccc1[N+](=O)[O-]	D2 antagonist 34.6
Cc1ccccc1C(=O)Nc1cccc(NC(=O)c2ccc(C(C)(C)C)cc2)c1	none (no result: D2 PAM-2, D2 ag-2, D2 antagonist)
COc1ccc(C2N3CC4(C)CN2CC(c2ccccc2)(C3)C4=O)cc1 (stereo not drawn)	none (no result: D2 PAM-2, D2 ag-2, D2 antagonist)
Cc1ccc(Cl)c(OCCCN(C)Cc2ccccc2)c1	D2 antagonist 63
COc1cc(/C=N/NC(=O)c2ccncc2)cc(OC)c1OC	none
Nc1cccc(N2C(=O)c3cccc4c(N)ccc(c34)C2=O)c1	D2 ag-1 49.1
Cc1ccnc(NC(=O)CC(NC(=O)c2ccccc2Cl)c2ccccc2)c1 (stereo not drawn)	none
CCOc1ccc(OCCOCCN2CCc3ccccc3C2)cc1	D2 antagonist 68
O=C(CCCOc1ccc(Cl)cc1)NC1CCCCC1	none
CC(=O)c1ccc(N2CCN(C(=O)CN3C(=O)NC4(CCCCC4)C3=O)CC2)c(F)c1	D2 antagonist 30.7
COc1cccc(CN2CCC(C(=O)N3CCN(Cc4ccc5c(c4)OCO5)CC3)CC2)c1	none
COc1ccc(CN2CCCC(N3CCN(c4cccc(Cl)c4)CC3)C2)cc1OC (stereo not drawn)	D2 ag-1 38.4
COc1ccccc1NC(=O)CSc1nnc(-c2ccco2)n1N	D2 antagonist 33.9
Clc1ccccc1N1CCN(Cc2ccc(Br)o2)CC1	none (no result: D2 ag-1, D2 PAM-1, D2 antagonist)
CCOc1ccccc1C(=O)NCC(=O)N1CCN(Cc2ccc3c(c2)OCO3)CC1	none
COc1ccc(/C=C2\SC(=O)N(CCNC(=O)C3CC(=O)N(c4ccccc4)C3)C2=O)cc1 (stereo not drawn)	D2 PAM-1 37
O=S(=O)(c1ccc(-c2csc(=Nc3ccc(OC(F)(F)Cl)cc3)n2CCCO)cc1)N1CCCC1	none (no result: D2 PAM-2, D2 ag-2, D2 antagonist)
CN1C(=O)CSc2ccc(NC(=O)NCc3ccccc3)cc21	D2 antagonist 30
O=C(O)CC(NC(=O)Cc1ccc(Cl)cc1)c1ccco1 (stereo not drawn)	D2 PAM-1 39

Screening data deposited in PubChem BioAssay by National Center for Advancing Translational Sciences (NCATS).
